Publication PMC5540273 (PLoS ONE, 2017)

The molecules below were run on MAP3K3. Conditions: concentration: 1 μM, replicates: in singlicate; n = 1.
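Further: KINOMEscan kinase panel screen.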

Row | SMILES | %Inh [%]
1 | CCC(=O)c1c(-c2ccccc2)c2cc(Cl)ccc2c(=O)n1Cc1cc(S(C)(=O)=O)n(CCC(C)(C)O)n1 | 37
2 | COc1cccc(C2=C(Nc3cccc(C(=O)O)c3)C(=O)NC2=O)c1 [SB-390770] | 3
3 | CCc1nc(-c2cccc(C)c2)c(-c2ccncc2)s1 | 0
4 | CCC(=O)c1c(-c2ccccc2)c2cc(Cl)ccc2c(=O)n1Cc1cc(C(=O)NC2CC2)n(C)n1 | 12
5 | CCS(=O)(=O)c1ccc(OC)c(Nc2ncc(-c3ccc(F)cc3)o2)c1.Cl [GW591947] | 0
6 | COc1cccc(C2=C(N(C)c3ccccc3)C(=O)NC2=O)c1 [SB-334865] | 0
7 | CCCC(=O)Nc1n[nH]c2ncc(-c3cccc4ccccc34)cc12 [SB-642057] | 0
8 | C[C@@H]1CC[C@H](C(=O)NC2CCCCC2)CN1c1cc(-c2ccc3c(N)n[nH]c3c2)nc(N)n1 [GSK2291363] | 0
9 | COc1cc(Nc2nccc(N3CCC(NC(=O)C(C)c4ccc(Cl)cc4)C3)n2)cc(OC)c1OC (stereo not shown) [GSK1379757] | 0
10 | O=C(Nc1n[nH]c2nc(-c3ccccc3)c(Cl)cc12)C1CC1 [SB-734909] | 33
11 | CN1C(=O)C(Nc2ccccc2)=C(c2ccccc2)C1=O [SB-300079] | 0
12 | CCn1c(-c2nonc2N)nc2ccccc21 [SB-693162/GW549034] | 31
13 | Nc1nc(-c2ccccc2F)c(-c2ccnc3ccccc23)s1 [GW560459] | 0
14 | Cc1ccc(Oc2ccc(Nc3ncnc4cc[nH]c34)cc2C)cn1 | 30
15 | O=C(NCc1cccs1)c1cc(C(=O)c2c(Cl)cccc2Cl)c[nH]1 [GW823670] | 0
16 | COc1ccc(-c2cc3c(C)nc(N)nc3n([C@H]3CC[C@H](O)CC3)c2=O)cn1 | 0
17 | COc1cc2ncn(-c3cc(OCc4ccncc4Br)c(C(N)=O)s3)c2cc1OC [GW854278] | 1
18 | Cc1cc(Nc2nc(-c3cccc(C)n3)nc3ccccc23)ccn1 [GW872411] | 0
19 | COc1ccc(CNC(=O)NC2CCN(c3ccnc(Nc4ccc(F)cc4)n3)C2)cc1 (stereo not shown) [GSK1379706] | 0
20 | COc1cc(Nc2nccc(N3CCC(NC(=O)C4COc5ccccc5O4)C3)n2)cc(OC)c1OC (stereo not shown) [GSK1379761] | 0
21 | COc1cccc(-n2cnc3c(N)ncnc32)c1 [SKF-97416] | 22
22 | CCC(=O)c1c(-c2ccccc2)c2cc(Cl)ccc2c(=O)n1Cc1cc(S(C)(=O)=O)n(CC(F)F)n1 | 0
